# Reference: the supplement of paper PMC6555819
# Key:
# Assay in all cases: PBM binding z-score (relative to random genomic background probes); higher = stronger binding; sequences stand for … in GC…GCGATTGACAGCGTAGAATGAAGG
# [1] = system: FXR:RXRa (NR concentration 270 nM, RXRa partner concentration 90 nM)
# Summary of the method: (§1)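 For binding z-scores, the reference was random background probes on custom Agilent 4×180K protein-binding microarrays. These arrays were incubated 1 h with ligand-free nuclear receptor dimers in PBS pH 7.4, 2% milk, 0.02% Triton X-100, 1 mM DTT, 0.2 mg/mL BSA and 0.4 mg/ml salmon testes DNA. Fluorescence was scanned after antibody detection of each partner (one per run) and regression-normalized.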
# [2] = system: LXRa:RXRa (NR concentration 270 nM, RXRa partner concentration 90 nM)
# Summary of the method: as §1
# [3] = system: LXRa homodimer (NR concentration 270 nM)
# Summary of the method: as §1
# [4] = system: LXRb:RXRa (NR concentration 270 nM, RXRa partner concentration 90 nM)
# Summary of the method: as §1
# [5] = system: LXRb homodimer (NR concentration 270 nM)
# Summary of the method: as §1
# [6] = system: PPARa:RXRa (NR concentration 270 nM, RXRa partner concentration 90 nM)
# Summary of the method: as §1
# [7] = system: PPARg:RXRa (NR concentration 180 nM, RXRa partner concentration 90 nM)
# Summary of the method: as §1
# [8] = system: PPARg:RXRa 270nM:90nM, anti-RXR (NR concentration 270 nM, RXRa partner concentration 90 nM)
# Summary of the method: as §1
# [9] = system: PPARg:RXRa 30nM:10nM, anti-RXR (NR concentration 30 nM, RXRa partner concentration 10 nM)
# Summary of the method: as §1
# [10] = system: PPARg:RXRa 90nM:30nM, anti-RXR (NR concentration 90 nM, RXRa partner concentration 30 nM)
# Summary of the method: as §1
Sequence,PBM binding z-score [1],PBM binding z-score [2],PBM binding z-score [3],PBM binding z-score [4],PBM binding z-score [5],PBM binding z-score [6],PBM binding z-score [7],PBM binding z-score [8],PBM binding z-score [9],PBM binding z-score [10]
CTACCAAGGTGAACAAGGTCGTTCATTACTATTC,2.27,3.01,1.12,2.9,0.239,3.12,1.29,1.56,0.212,0.958
CCATACGGGTCAAGGTTATAGCACGGGTGGTACG,5.13,3.28,0.265,2.54,-0.237,4.84,4.87,4.32,1.07,3.23
AGAACGTGGGCACGCTGAGTTGATAGCAGAGTAG,-0.602,-0.538,-0.448,-0.8,-1.22,-0.462,0.523,-0.265,-0.225,-0.405
CAAACTAGGTCACGAAAGGTCGAAGTCGAATGAC,5.94,6.62,2.69,5.17,0.867,6.03,9.65,7.81,5.91,8.11
ACTAGTTGGTCAGCTGAGGTCTCACACAATTCGG,0.132,-0.314,-0.301,-0.188,-0.19,0.142,0.384,0.246,-0.202,0.00207
CGTCCAAGGTCAAGTTCAGTGAAAGAGACTCGAA,8.18,5.89,2.13,4.76,2.42,5.94,5.62,5.92,2.3,4.88
ACTTCCGGGTCAACGAGGTTATAGCACGCGTATA,6.37,4.46,0.851,4.24,1.38,5.23,6.06,5.53,2.51,4.51
TCTATTTGGTCACGGAGGTCACACACGACGGGTA,3.93,3.92,3.39,3.88,2.63,4.23,4.04,4.8,4.57,4.77
TGAATGAGGGTATAAGATCAGGGAACGTTGCAAA,0.413,0.344,-0.145,0.00334,0.501,0.874,0.576,1.23,1.11,0.839
CCGACTGGTGCAAAGGTTACCATACTCAGTACGA,0.595,1.59,0.244,1.89,-0.483,3.86,6.69,6.67,4.73,6.75
ACTAGTAGTTGAGACGAGGGCAACCGATAGGTTG,0.415,0.0058,-0.401,-0.109,-0.494,0.237,0.537,-0.227,-0.398,-0.329
GCGACTGAGGCATCAGCAGGTTACCATAACTTAA,-0.539,-0.504,-0.511,-0.382,-0.493,-0.272,0.31,-0.607,-0.469,-0.443
ATAATGAGGTTATACGTAGATCAGGGAAGAAAGT,2.27,2.55,0.45,1.89,0.893,3.42,2.56,2.38,0.895,1.89
GGAACGAGGGCAATCGAGTTGATAGCATGGCGAT,0.644,0.434,-0.647,-0.187,-0.883,1.38,1.12,0.753,-0.285,0.268
TCATCTAGGTAAAGGTGAAAGTCGAACGATATGA,1.37,1.5,0.00636,1.3,0.134,3.3,3.93,4.83,4.58,4.92
AATACTGGGTCATCGTAGGCCAGAGTACGCACAG,3.75,4.06,1.07,2.04,0.0752,4.49,6.86,5.4,3.02,4.86
CGAACGAGAGCATGAGTTGATAGCAAATGCCGAT,-0.453,-0.53,-0.103,-0.828,-0.953,-0.357,0.777,0.133,-0.214,-0.282
TCTAGCAGGCCAGAGGGCCACTCAAGAGGTACGG,-0.266,-0.338,-0.799,-0.58,-1.64,0.104,0.795,1.97,1.77,1.71
ACTAGCAGGCCGAGTTTGGGTCACTCAAACAAAG,-0.115,-0.146,-0.389,0.653,-0.928,1.21,-0.2,-0.103,-0.644,-0.461
CGTCCAAGGTCAAGGTCGGTGAAAGAGACTCGAA,7.27,5.92,0.458,4.22,0.00899,5.85,5.34,5.83,2.16,4.39
CAAACTAGGTCAAGGGTCAAAGTCGAGCCAACCA,7.52,5.72,2.34,5.71,1.02,7.64,13.1,10.9,11.4,11.8
AGAATGTGGTTAAGATCAGGGAAACAGAATACAT,0.33,-0.14,0.153,0.27,0.174,0.172,0.496,0.291,0.299,-0.247
CCTCGGAGGACAGAGGGTCAGAGCTGTCCGCTTT,0.828,0.75,-0.594,0.328,-1.2,1.2,-0.24,0.834,-0.79,-0.115
